{"source": "PubChem BioAssay AID1259418", "about": "(Broad Institute, 2018)", "note": "The whole screen tested about 3,400 compounds, of which about 840 (25%) were called active. Roughly 11% stayed inconclusive and do not appear here.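 Rule for the calls: active = fitted half-maximal concentration of signal decrease at or below twice the sample's top tested concentration; inconclusive = flat curve between -70 and -30 percent, or poor fit; inactive = flat within 30 percent, signal rise, or potency above limit.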 Only a sample is shown. Measured potencies and affinities stand elsewhere."}
{"assay": "T. gondii growth inhibition with IFN-gamma, dose response, cell-based, ME49Luc, HeLa, luciferase, 72 h (AID 1259418)", "settings": "T. gondii ME49Luc in IFN-y HeLa, stronger effect = lower value, -100% = high-dose IFN-γ control wells; at 19.5 µM unless noted"}
{"smiles": "Cc1ccc(C)c(-c2coc(-c3ccc(NC(=O)Nc4ccc5c(c4)OCCO5)cc3)n2)c1", "max activity": "196% [at 5 µM] (inactive)"}
{"smiles": "CCc1nc(OCC(=O)Nc2ccc(OC)cc2OC)c2ccccc2n1", "max activity": "-16.2% [at 0.35 µM] (inactive)"}
{"smiles": "CCOC(=O)CSC1=Nc2ccccc2C2=NC(CC(=O)NCc3ccccc3)C(=O)N12", "note": "(configuration not stated)", "max activity": "-17% [at 0.16 µM] (inactive)"}
{"smiles": "CCOc1ccccc1-c1noc(-c2nnn(Cc3nc(-c4cccc(C)c4)oc3C)c2C)n1", "max activity": "-4.72% [at 5 µM] (inactive)"}
{"smiles": "N#C[C@H]1[C@H](c2ccc(C#Cc3cccc(F)c3)cc2)[C@@H](CO)N1C(=O)C1CCOCC1", "max activity": "33.1% (inactive)"}
{"smiles": "N#C[C@@H]1[C@H](c2ccc(C#Cc3cccc(F)c3)cc2)[C@H](CO)N1C(=O)C1CCOCC1", "max activity": "26.4% [at 10 µM] (inactive)"}
{"smiles": "COc1cccc(-c2nc3c(s2)CN(C(=O)NC2CCCCC2)CC3)c1", "max activity": "-6.7% (inactive)"}
{"smiles": "Cc1ccc(-c2noc(-c3nnn(Cc4nc(-c5cccc(C)c5)oc4C)c3C)n2)cc1", "max activity": "7.12% [at 0.68 µM] (inactive)"}
{"smiles": "Cc1ccc(-c2noc(-c3nnn(Cc4nc(-c5ccc(C)cc5)oc4C)c3C)n2)cc1", "max activity": "8.64% (inactive)"}
{"smiles": "COc1ccc(-c2nc(Cn3nnc(-c4nc(-c5cc(OC)cc(OC)c5)no4)c3C)c(C)o2)cc1", "max activity": "4.11% [at 0.35 µM] (inactive)"}
{"smiles": "COc1ccc(-c2nc(Cn3nnc(-c4nc(-c5ccc(C)cc5)no4)c3C)c(C)o2)cc1", "max activity": "4.22% [at 0.16 µM] (inactive)"}
{"smiles": "CCOc1ccccc1-c1noc(-c2nnn(Cc3nc(-c4ccc(C)cc4)oc3C)c2C)n1", "max activity": "-5.47% [at 1.35 µM] (inactive)"}
{"smiles": "Cc1cccc(-c2nc(Cn3nnc(-c4nc(-c5ccccc5)no4)c3C)c(C)o2)c1", "max activity": "4.79% [at 0.68 µM] (inactive)"}
{"smiles": "COc1ccc(-c2nc(Cn3nnc(-c4nc(-c5cccs5)no4)c3C)c(C)o2)cc1", "max activity": "7.54% [at 0.16 µM] (inactive)"}
{"smiles": "COc1ccc(-c2nc(Cn3nnc(-c4nc(-c5ccccc5OC)no4)c3C)c(C)o2)cc1", "max activity": "-5.44% [at 1.35 µM] (inactive)"}
{"smiles": "CN(C)C(=O)c1ccc2nnc3ncn(Cc4ccccc4)c3c2c1", "max activity": "-17.6% [at 10 µM] (inactive)"}
{"smiles": "COc1ccc(CCNc2nc(SCc3ccc(Cl)cc3)nc3ccccc23)cc1OC", "max activity": "9.35% [at 1.35 µM] (inactive)"}
{"smiles": "COc1nc2c(c(C)nn2-c2ccccc2)c(C)c1CCC(=O)NCCc1c[nH]c2ccccc12", "max activity": "7.44% (inactive)"}
{"smiles": "O=C(Nc1c(C(=O)N2CCCC2)[nH]c2ccccc12)c1ccc(Cl)cc1", "max activity": "30.4% [at 10 µM] (inactive)"}
{"smiles": "O=C(CCC1N=C2c3ccccc3N=C(SCc3cc(=O)n4ccccc4n3)N2C1=O)NCc1ccco1", "note": "(configuration not stated)", "max activity": "26.1% [at 1.35 µM] (inactive)"}
{"smiles": "CCc1nc(OCC(=O)Nc2cc(OC)ccc2OC)c2ccccc2n1", "max activity": "-25% [at 2.6 µM] (inactive)"}
{"smiles": "Cc1ccc(C)c(-c2coc(-c3ccc(NC(=O)C4CCCCC4)cc3)n2)c1", "max activity": "10.4% [at 10 µM] (inactive)"}
{"smiles": "Cc1ccc(-c2nc(Cn3nnc(-c4nc(-c5ccccc5C)no4)c3C)c(C)o2)cc1", "max activity": "15.4% [at 0.16 µM] (inactive)"}
{"smiles": "Cc1nc(CCNC(=O)C2CCN(S(=O)(=O)c3ccc(Cl)s3)CC2)cs1", "max activity": "-9.13% (inactive)"}
{"smiles": "O=S(=O)(c1cccs1)N1CCC2(CC1)NCCN=C2NCc1cc(F)cc(F)c1", "max activity": "10.2% [at 0.16 µM] (inactive)"}
{"smiles": "Cc1cccc(CNC2=NCCNC23CCN(S(=O)(=O)c2cccs2)CC3)c1", "max activity": "13.8% (inactive)"}
{"smiles": "Cc1ccc(CNC2=NCCNC23CCN(S(=O)(=O)c2cccs2)CC3)cc1", "max activity": "17.3% [at 10 µM] (inactive)"}
{"smiles": "O=S(=O)(c1cccs1)N1CCC2(CC1)NCCN=C2NCc1ccc(F)c(Cl)c1", "max activity": "-41.7% (inactive)"}
{"smiles": "CCCC(=O)Nc1ccc(-c2nc(-c3ccccc3)co2)cc1", "max activity": "72.8% [at 10 µM] (inactive)"}
{"smiles": "Cc1nc(CCNC(=O)C2CCN(S(=O)(=O)c3ccc(CC(C)C)cc3)CC2)cs1", "max activity": "-7.19% [at 1.35 µM] (inactive)"}
{"smiles": "Cc1cc(C)cc(S(=O)(=O)N2CCC(C(=O)NCCc3csc(-c4ccccc4)n3)CC2)c1", "max activity": "16.8% [at 10 µM] (inactive)"}
{"smiles": "O=C(NCCc1csc(-c2ccccc2)n1)C1CCN(S(=O)(=O)c2cccc(F)c2)CC1", "max activity": "8.1% [at 5 µM] (inactive)"}
{"smiles": "Cc1nc(CCNC(=O)C2CCN(S(=O)(=O)c3ccc(Cl)cc3)CC2)cs1", "max activity": "-9.1% [at 0.35 µM] (inactive)"}
{"smiles": "O=C(NCCc1csc(-c2ccccc2)n1)C1CCN(S(=O)(=O)c2ccccc2)CC1", "max activity": "11.6% [at 10 µM] (inactive)"}
{"smiles": "Cc1ccc(S(=O)(=O)N2CCC(C(=O)NCCc3csc(-c4ccccc4)n3)CC2)cc1", "max activity": "5.41% [at 5 µM] (inactive)"}
{"smiles": "CCOc1ccc(S(=O)(=O)N2CCC(C(=O)NCCc3csc(-c4ccccc4)n3)CC2)cc1", "max activity": "21.5% [at 5 µM] (inactive)"}
{"smiles": "O=C(NCCc1csc(-c2ccccc2)n1)C1CCN(S(=O)(=O)c2cccs2)CC1", "max activity": "11.2% [at 0.16 µM] (inactive)"}
{"smiles": "COC(=O)c1sccc1S(=O)(=O)N[C@@H]1CC[C@@H](N)C1", "max activity": "17.5% (inactive)"}
{"smiles": "CCc1c(C)sc2c1CCN(Cc1nc(-c3cccc(Cl)c3)oc1C)C2c1ccccc1", "note": "(configuration not stated)", "max activity": "7.75% [at 0.68 µM] (inactive)"}
{"smiles": "COc1cccc(-c2nc3c(s2)CN(S(=O)(=O)c2ccc(CC(C)C)cc2)CC3)c1", "max activity": "8.23% [at 2.6 µM] (inactive)"}
{"smiles": "CCc1ccccc1Nc1nc(-c2ccc(OC)cc2)nc2ccccc12", "max activity": "-9.45% [at 0.16 µM] (inactive)"}
{"smiles": "COc1ccccc1-c1nc(Cn2nnc(-c3nc(-c4ccccc4)no3)c2C)c(C)o1", "max activity": "-9.24% [at 1.35 µM] (inactive)"}
{"smiles": "Cc1cccc(C2=NC3(CCN(Cc4ccccc4C)CC3)NC2=O)c1", "max activity": "12% [at 0.16 µM] (inactive)"}
{"smiles": "O=C(Cc1ccc(F)cc1)Nc1ccc(-c2nc(-c3ccccc3)co2)cc1", "max activity": "4.13% [at 5 µM] (inactive)"}
{"smiles": "COc1ccc(-c2nc(Nc3ccc(C)cc3Cl)c3ccccc3n2)cc1", "max activity": "-11.8% [at 2.6 µM] (inactive)"}
{"smiles": "NC(=O)C1(N2CCCCC2)CCN(c2ncc(NC(=O)c3ccccc3F)cc2C(=O)O)CC1", "max activity": "15.7% [at 2.6 µM] (inactive)"}
{"smiles": "CCCc1ccc(S(=O)(=O)N2CCc3nc(-c4cccc(OC)c4)sc3C2)cc1", "max activity": "-6.99% [at 2.6 µM] (inactive)"}
{"smiles": "COc1cc(OC)cc(C(=O)N2CCC3(CC2)Nc2ccc(C)c(C)c2-n2cccc23)c1", "max activity": "-13.1% [at 0.35 µM] (inactive)"}
{"smiles": "COc1cccc(CC(=O)N2CCC(C(=O)NCCc3csc(-c4ccccc4)n3)CC2)c1", "max activity": "8.89% [at 10 µM] (inactive)"}
{"smiles": "O=C(NCCc1csc(-c2ccccc2)n1)C1CCN(C(=O)Cc2ccc(Cl)cc2)CC1", "max activity": "8.14% (inactive)"}
{"smiles": "COc1ccc(-c2nc3c([nH]2)c(=O)n(C)c(=O)n3C)cc1OC", "max activity": "40.8% [at 0.35 µM] (inactive)"}
{"smiles": "Cc1ccc(CCNC(=O)CCC2Nc3c4ccccc4nc(=S)n3C2=O)cc1", "note": "(configuration not stated)", "max activity": "13.4% [at 10 µM] (inactive)"}
{"smiles": "CN(C)CC(=O)N1C[C@@H]2N[C@H](C1)C2c1ccc(C2=CCCCC2)cc1", "note": "(some centres not stated)", "max activity": "18.8% [at 9 µM] (inactive)"}
{"smiles": "COc1cccc(S(=O)(=O)N2CC[C@@H]3[C@H](CO)Nc4ccc(C5=CCCCC5)cc4[C@@H]32)c1", "max activity": "8.73% [at 10 µM] (inactive)"}
{"smiles": "Cc1nc(CCNC(=O)[C@H]2CCCN2S(=O)(=O)c2cccs2)cs1", "max activity": "7.39% [at 0.16 µM] (inactive)"}
{"smiles": "O=C(NCCCN1CCC(N2CCCCC2)CC1)c1nnc2ccc(-c3ccccc3)nn12", "max activity": "16.2% [at 0.16 µM] (inactive)"}
{"smiles": "Cc1cccc(C(=O)N2CCC3(CC2)Nc2ccc(C)c(C)c2-n2cccc23)c1", "max activity": "11.2% [at 0.68 µM] (inactive)"}
{"smiles": "Cc1oc(-c2ccccc2)nc1Cn1nnc(-c2nc(-c3ccc4c(c3)OCO4)no2)c1C", "max activity": "8.48% [at 10 µM] (inactive)"}
{"smiles": "COc1ccc(-c2nc(NCC3CCN(Cc4cccc(C)c4)CC3)c3ccccc3n2)cc1", "max activity": "-18.6% [at 2.6 µM] (inactive)"}
{"smiles": "COc1ccc(-c2nc(NCC3CCN(Cc4cccc(Cl)c4)CC3)c3ccccc3n2)cc1", "max activity": "-31.6% [at 10 µM] (inactive)"}
{"smiles": "COc1cccc(CN2CCc3nc(SCc4nc(-c5ccccc5)oc4C)[nH]c(=O)c3C2)c1", "max activity": "24.2% [at 2.6 µM] (inactive)"}
{"smiles": "O=S(=O)(Cc1ccccc1)N1CC2CN(Cc3cccc(Cl)c3)CC2C1", "note": "(configuration not stated)", "max activity": "9.94% (inactive)"}
{"smiles": "COc1cccc(CNC(=O)N2CCc3nc(-c4ccccc4)sc3C2)c1", "max activity": "-15% [at 5 µM] (inactive)"}
{"smiles": "COCCC(=O)c1cc2c(s1)CCN2Cc1cccnc1", "max activity": "26.4% (inactive)"}
{"smiles": "Cc1ccccc1S(=O)(=O)N1CCCCN2[C@H](CO)[C@H](c3ccc(C#CCN(C)C)cc3)[C@@H]2C1", "max activity": "-17.9% (inactive)"}
{"smiles": "Cc1ccccc1S(=O)(=O)N1CCCCN2[C@H](CO)[C@H](c3ccc(C#CCN(C)C)cc3)[C@H]2C1", "max activity": "23.7% (inactive)"}
{"smiles": "Cc1cccc(N2CCN(c3nc(-c4ccc(Cl)cc4)nc4ccccc34)CC2)c1C", "max activity": "10.6% (inactive)"}
{"smiles": "c1cc(-c2nccn2CCn2ccnc2)ccn1", "max activity": "11.4% (inactive)"}
{"smiles": "COc1cccc(CNc2nc(-c3ccc(Cl)cc3)nc3ccccc23)c1", "max activity": "-22% [at 1.35 µM] (inactive)"}
{"smiles": "O=S(=O)(c1cccc(F)c1)N1CC[C@@H]2[C@H]1c1cc(Br)ccc1N[C@@H]2CO", "max activity": "35.2% [at 10 µM] (inactive)"}
{"smiles": "OC[C@@H]1Nc2ccc(-c3cccc(F)c3)cc2[C@H]2[C@@H]1CCN2Cc1ccc(F)cc1", "max activity": "42.2% [at 10 µM] (inactive)"}
{"smiles": "Cc1ccc(-c2csc(-c3cccn3CC(=O)N3CCC4(CC3)OCCO4)n2)cc1", "max activity": "11.8% [at 5 µM] (inactive)"}
